Experimental data: PubChem BioAssay AID651791 (National Center for Advancing Translational Sciences (NCATS), 2012)
Records with an inconclusive call do not appear. Calls of active or inactive are those of the source. The call rests on the fitted dose curve; in most records, active means well fitted inhibition curve with a large enough effect; inconclusive means small, poorly fitted or top-dose-only effect; inactive means no such curve, though single readings can be large or run the other way.

Assay: InCell qHTS Assay for Inhibitors of the mTORC1 Signaling Pathway in MEF (Tsc2-/-, p53-/-) Cells: Hit Validation;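 further: phospho-S6 Ser235/236 signal normalized to propidium iodide cell count per well; nearly all actives have a fitted effect of over 75% in size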
Conditions: phospho-rpS6 immunofluorescence, 24 h; activity change, negative = inhibition: at 38.3 µM (top of the series)
Potency means the concentration at half of the fitted maximal effect.

SMILES | activity change, negative = inhibition | Potency
Cc1ccc(-c2nnn(CC(=O)N(CC(=O)NCCC(C)C)c3ccc(F)cc3)n2)cc1 | -100% | –
CCNC(=O)c1c(NC(=O)c2nc(S(=O)(=O)CC)ncc2Cl)sc2c1CCCC2 | – | 2.07 µM (active)
CCS(=O)(=O)c1ncc(Cl)c(C(=O)N2CCN(c3ccc(OC)cc3)CC2)n1 | – | 4.65 µM (active)
CCc1ccc2ncc(S(=O)(=O)c3ccc(Cl)cc3)c(N3CCN(CC)CC3)c2c1 | -100% | –
Cc1nn(CC(=O)NCc2ccccc2Cl)c(=O)c2cccn12 | -100% | –
CCc1ccc(-c2nc(CSCC(=O)NCc3ccc(C)cc3)c(C)o2)cc1 | -100% | –
Cc1ccccc1OCc1ccc(-c2nc(C#N)c(NCCCN(C)C)o2)o1 | -100% | –
Brc1ccc(Nc2c3c(nc4nncn24)CCC3)cc1 | -100% | –
COc1ccc(-c2nc(CCNC(=O)c3c(F)cccc3Cl)cs2)cc1 | -100% | –
CCOC(=O)Cn1c(=O)c2c(nc(N3CCOCC3)n2Cc2ccccc2)n(C)c1=O | – | 11.7 µM (active)
CCC1=Nc2cc(C(=O)NC3CCC(C)CC3)ccc2Sc2ccc(C)cc21 (stereo not drawn) | -100% | –
FC(F)(F)c1cccc(Nc2nc3nonc3nc2Nc2ccc(Cl)cc2)c1 | -100% | –
Cc1ccc(Nc2nnc(-c3ccc(C)c(S(=O)(=O)N4CCOCC4)c3)c3ccccc23)c(C)c1 | -100% | –
CC(C)(C)c1ccc(C2NC(=O)c3n[nH]c(-c4cccs4)c32)cc1 (stereo not drawn) | -100% | –
COc1cc(NC(=O)c2cccc3c2C(=O)N(C2CCCCC2)C3)cc(OC)c1OC | -100% | –
Cc1c(C(=O)OC2CCCCC2)[nH]c2c1C(=O)CC(c1ccccc1)C2 (stereo not drawn) | -24.8% | –
O=C(CSc1cn(CC(=O)N2CCCC2)c2ccccc12)Nc1ccc(Cl)cc1 | -100% | –
COc1ccc(OCC(=O)NCc2ccc3c(c2)CCN3C(=O)c2ccccc2)cc1 | -100% | –
O=C(Cn1c(=O)n(Cc2ccc3c(c2)OCO3)c(=O)c2ccc(C(=O)NC3CCCCC3)cc21)Nc1ccccc1F | – | 5.21 µM (active)

SMILES | activity change, negative = inhibition | Potency
CC(C)(C)c1ccc(-c2nc(S(=O)(=O)c3ccccc3)c(N3CCOCC3)o2)cc1 | -100% | –
CCOc1ccccc1NC(=O)c1cn(C2CCCC2)c(=O)c2c1c1ccccc1n2C | -100% | –
CCOC(=O)N1CCN(Cc2nc3cc(NC(=O)CC(C)C)ccc3n2C(C)C)CC1 | -100% | –
CCOC(=O)N1CCN(Cc2nc3cc(NC(=O)c4ccc([N+](=O)[O-])cc4)ccc3n2C(C)C)CC1 | -100% | –
Cc1cc(C)c(-c2n[nH]c3c2C(c2ccccc2F)N(Cc2ccco2)C3=O)c(O)c1 (stereo not drawn) | -100% | –
Cc1cc(OCC(=O)NCC2(N3CCN(C)CC3)CCCCC2)cc(C)c1Cl | -100% | –
COc1ccc(-c2noc(CSc3nc(N)cc(=O)[nH]3)n2)cc1 | -100% | –
COc1cc(NC(=O)Cn2nc(C(F)(F)F)c3c2CCCC3)c(OC)cc1Cl | -100% | –
CCOC(=O)Cc1ccc(NC(=O)n2ncc3cc(Cl)ccc32)cc1 | -100% | –
Cc1ccccc1NC(=O)Cn1cc(C(=O)c2cccs2)c2ccccc21 | -100% | –
Cn1nc(-c2ccc(OCC(=O)Nc3ccccc3)cc2)c2ccccc2c1=O | -100% | –
CC(C)(C)c1ccc(C(=O)Nc2nnc3n2CCS3)cc1 | -100% | –
Cc1ccc(NC(=O)Nc2cccs2)c(C)c1 | -100% | –
Cc1oc(-c2ccccc2F)nc1Cn1c(SCc2cccc(Cl)c2)nc2ccncc21 | -100% | –
CCOC(=O)c1cnc2ccc(OC)cc2c1NCCc1ccccc1 | -100% | –
CC(C)(C)C1CCc2c(sc(NC(=O)C3c4ccccc4Oc4ccccc43)c2C(N)=O)C1 (stereo not drawn) | -100% | –
Cc1ccccc1CN1C(=O)C(O)(CC(=O)c2cccc(Br)c2)c2ccccc21 (stereo not drawn) | -100% | –
CCCCOc1ccccc1C1CC(=O)Nc2ccc3ccccc3c21 (stereo not drawn) | -100% | –
Cc1ccc(-c2nnc(Nc3ccc(O)cc3)c3ccccc23)cc1S(=O)(=O)N1CCCCC1 | -100% | –
